In experiment [1] the target is Thyrotropin-releasing hormone receptor (Homo sapiens) (UniProt P34981). In words: qHTS assay to identify small molecule agonists of the thyrotropin-releasing hormone receptor (TRHR) signaling pathway (AID 1346891; calls by dose curve;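 also: HEK293 cells expressing TRHR with calcium dye readout; series mostly up to about 58 µM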). The gist of the method: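 HEK293/TRHR cells, 1500 per well, 18 h 37 °C; Ca dye 2 h 37 °C; pin-tool compound addition (agonist mode); kinetic fluorescence 3 min, 1 s reads; 15 concentrations, triplicate.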
On the technique in general: qHTS replaces the single test concentration by a dilution series.

Experiment [2] in a line: Human pregnane X receptor (PXR) small molecule agonists, qHTS cell viability counter screen (AID 1346977). Also: nearly all actives have a fitted effect of over 50% in size. Also: potency is read from the fitted curve at half-maximal effect. In a few lines: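 Fluorescence read-out (CellTiter-Fluor) of viability in PXR-Luc HepG2 cells, multiplexed with the luciferase agonist read. Compounds in DMSO added after 5hr plating; 24hr total exposure at 37C, 5% CO2.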
Experiment [3] can be described thus: Caspase-3/7 induction in HepG2 cells by small molecules, qHTS assay (AID 1346978). Also: nearly all actives have a fitted effect of over 15% in size. In a few lines:
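Caspase-3/7 induction was measured by Caspase-Glo 3/7 luminescence (30 min, room temperature) after a 17 hr compound exposure of wild-type HepG2 cells seeded at 2,000 per well and pre-incubated 5 hr.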

Experiment [4] in a line: Caspase-3/7 induction in CHO-K1 cells by small molecules, qHTS cell viability counter screen (AID 1346979). Also: nearly all actives have a fitted effect of over 35% in size. Also: potency is read from the fitted curve at half-maximal effect. In a few lines: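 CHO-K1 wt, 1,500 cells/well; 5hr pre-incubation 37C/5% CO2; compound pin transfer (DMSO); 16hr exposure; CellTiter-Fluor added, 1hr, fluorescence read.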
A short description of experiment [5]: Caspase-3/7 induction in CHO-K1 cells by small molecules, qHTS assay (AID 1346980). Also: nearly all actives have a fitted effect of over 15% in size. The gist of the method:
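Luminescent Caspase-Glo 3/7 read (30min, room temperature) quantified apoptosis induction. Cells were wild-type CHO-K1, treated with compound for 17hr at 37 C and 5% CO2.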

A short description of experiment [6]: Caspase-3/7 induction in HepG2 cells by small molecules, qHTS cell viability counter screen (AID 1346981). Also: nearly all actives have a fitted effect of over 30% in size. Also: potency is read from the fitted curve at half-maximal effect. As to activity change, negative = cytotoxicity: series mostly up to about 92 µM. The gist of the method: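 Cell viability is measured as a cytotoxicity counter screen alongside the Caspase-Glo 3/7 readout in identical wells. Wild-type HepG2 cells are treated with test compounds for 16 hr at 37 C before CellTiter-Fluor addition and a 1-hr incubation.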

Experiment [7] has as its target Nuclear receptor subfamily 1 group I member 2 (Homo sapiens) (UniProt O75469). The experiment can be described thus: Human pregnane X receptor (PXR) small molecule agonists, qHTS assay (AID 1346982). Also: nearly all actives have a fitted effect of over 35% in size. Also: potency is read from the fitted curve at half-maximal effect. The gist of the method: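 Cells: HepG2 stably carrying PXR-Luc. Medium held 5% charcoal-stripped FBS. Compounds in DMSO added after 5 hr plating, incubated 24 hr, then luminescence quantified with ONE-Glo.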

The target of experiment [8] is Cytochrome P450 2D6 (Homo sapiens) (UniProt P10635). In words: Cytochrome P450 Family 2 Subfamily D Member 6 (CYP2D6) small molecule antagonists: luciferase reporter qHTS assay (AID 1671196). Also: nearly all actives have a fitted effect of over 50% in size. Also: potency is read from the fitted curve at half-maximal effect. As to activity change, negative = inhibition: series mostly up to about 120 µM. The gist of the method: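 Enzyme and proluciferin substrate were first combined with test chemical for 10 min at room temperature. Adding NADPH regeneration solution started a 1 h reaction, stopped with luciferin detection reagent and read by luminescence 20 min later.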
On the technique in general: Reporter assays use an easily measured gene product as a stand-in for the process of interest.

Experiment [9] has as its target Cytochrome P450 2C19 (Homo sapiens) (UniProt P33261). In words: Cytochrome P450 Family 2 Subfamily C Member 19 (CYP2C19) small molecule antagonists: luciferase reporter qHTS assay (AID 1671197). Also: series mostly up to about 120 µM; nearly all actives have a fitted effect of over 65% in size. The gist of the method:
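Relative luminescence units recorded 20 min after the detection reagent stopped a 1 h, 37C CYP2C19 reaction on proluciferin substrate, which was started by NADPH regeneration following 10 min room-temperature compound preincubation; ketoconazole positive control.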

Experiment [10] concerns the target Cytochrome P450 2C9 (Homo sapiens) (UniProt P11712). The experiment can be described thus: Cytochrome P450 Family 2 Subfamily C Member 9 (CYP2C9) small molecule antagonists: luciferase reporter qHTS assay (AID 1671198). Also: series mostly up to about 120 µM; nearly all actives have a fitted effect of over 50% in size. The gist of the method:
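Enzyme-substrate mix preincubated with compound 10 min at room temperature; reaction started with NADPH regeneration solution, 1 h 37C. Luminescent luciferin product read after 20 min detection reagent.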

Experiment [11] has as its target Cytochrome P450 1A2 (Homo sapiens) (UniProt P05177). In words: Cytochrome P450 Family 1 Subfamily A Member 2 (CYP1A2) small molecule antagonists: luciferase reporter qHTS assay (AID 1671199). Also: series mostly up to about 120 µM; nearly all actives have a fitted effect of over 50% in size. The gist of the method:
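Compounds were incubated with CYP1A2 and a luminogenic proluciferin substrate for 10 min at room temperature before the reaction was started with NADPH regeneration solution. After 1 h, detection reagent was added and light output, proportional to CYP activity, was recorded.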

Experiment [12] concerns the target Voltage-gated inwardly rectifying potassium channel KCNH2 (Homo sapiens) (UniProt Q12809). The experiment can be described thus: Human Ether-a-go-go-Related Gene (hERG) channel small molecule antagonists: fluorescence cell-based qHTS assay (AID 1671200). Also: nearly all actives have a fitted effect of over 50% in size. Also: potency is read from the fitted curve at half-maximal effect.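 As to activity change, negative = inhibition: hERG-expressing U2OS cells given a thallium stimulus after FluxOR II dye loading; series mostly up to about 77 µM.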 In a few lines:
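Read-out: thallium influx as a surrogate for potassium, tracked as fluorescence (480 nm ex/540 nm em) every second for 2 min after Stimulus Buffer addition in dye-loaded hERG-U2OS cells.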
(The hERG channel carries a current that helps repolarise heart muscle cells.)

Experiment [13] addresses Cytochrome P450 3A4 (Homo sapiens) (UniProt P08684). The experiment can be described thus: Cytochrome P450 Family 3 Subfamily A Member 4 (CYP3A4) small molecule antagonists: luciferase reporter qHTS assay (AID 1671201). The gist of the method:
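Luminescent readout (RLU) proportional to CYP3A4 activity, from luciferin generated off a proluciferin substrate. Enzyme–substrate mix plus compound 10 min at room temp, NADPH regeneration 1 h, detection reagent 20 min.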

Experiment [14] deals with Nuclear receptor subfamily 1 group I member 2 (Rattus norvegicus) (UniProt Q9R1A7). In words: Rat pregnane X receptor (rPXR) activation by small molecules, qHTS assay (AID 1346983). Also: nearly all actives have a fitted effect of over 20% in size. The conditions noted are these: rPXR luciferase reporter cells, One-Glo luminescence, 24 h; max activation: active compounds read high. The gist of the method:
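Luminescent readout (One-Glo luciferase, 30 min room temperature) followed 24 hr compound treatment at 37 C of rPXR cells plated 2,000 per well and preincubated 5hr; qHTS format with compounds delivered in DMSO.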

Experiment [15] concerns the target Nuclear receptor subfamily 1 group I member 2 (Homo sapiens) (UniProt O75469). In words: CYP3A4 induction through human pregnane X receptor (PXR) by small molecules, qHTS assay (AID 1346984). Also: nearly all actives have a fitted effect of over 40% in size. The gist of the method: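 Quantitative HTS in DPX-2 cells, i.e. HepG2 transfected with PXR response element and CYP3A4-promoter luciferase. Compounds in DMSO incubated 24hr at 37C; then P450-Glo CYP3A4 substrate, 3uM final, 3hr; One-Glo luminescence.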

Experiment [16] shares this target. In words: Human pregnane X receptor (PXR) activation by small molecules, qHTS assay (AID 1346985). Also: nearly all actives have a fitted effect of over 40% in size. The gist of the method:
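DPX-2 cells (HepG2 co-transfected with a PXR response element and a CYP3A4-promoter luciferase construct) were seeded at 2,000 per well, rested 5 hr at 37C, then exposed to DMSO-dissolved compounds for 24 hr. Activation was read as luciferase luminescence.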

Unmarked numbers belong to inactive results. Results filed as inconclusive are left out. Active and inactive are the calls of the source. Unless noted, calls follow the shape of the dose curve; as a rule, active = well fitted curve in the direction sought with a large enough effect in the repeat runs; inconclusive = weak or mixed curves; inactive = no such curve, though single readings can be large; an effect the other way counts as inactive or inconclusive.
% is scaled to controls: 0 for no effect and ±100 for the full control effect.

Nuclear receptor subfamily 1 group I member 2 (Homo sapiens), sequence (O75469 whole entry, looked up): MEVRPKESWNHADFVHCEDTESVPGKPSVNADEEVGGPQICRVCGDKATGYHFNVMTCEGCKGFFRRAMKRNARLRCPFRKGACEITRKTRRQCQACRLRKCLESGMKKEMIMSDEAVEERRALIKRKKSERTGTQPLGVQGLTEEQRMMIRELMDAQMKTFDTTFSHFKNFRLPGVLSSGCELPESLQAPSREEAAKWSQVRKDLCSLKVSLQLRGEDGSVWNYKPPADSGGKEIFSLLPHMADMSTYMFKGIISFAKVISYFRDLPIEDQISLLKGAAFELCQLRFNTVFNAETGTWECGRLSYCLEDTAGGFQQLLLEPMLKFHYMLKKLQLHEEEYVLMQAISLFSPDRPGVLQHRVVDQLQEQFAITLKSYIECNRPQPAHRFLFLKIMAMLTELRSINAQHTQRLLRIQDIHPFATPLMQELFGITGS
Cytochrome P450 1A2 (Homo sapiens), sequence (P05177 whole entry, looked up): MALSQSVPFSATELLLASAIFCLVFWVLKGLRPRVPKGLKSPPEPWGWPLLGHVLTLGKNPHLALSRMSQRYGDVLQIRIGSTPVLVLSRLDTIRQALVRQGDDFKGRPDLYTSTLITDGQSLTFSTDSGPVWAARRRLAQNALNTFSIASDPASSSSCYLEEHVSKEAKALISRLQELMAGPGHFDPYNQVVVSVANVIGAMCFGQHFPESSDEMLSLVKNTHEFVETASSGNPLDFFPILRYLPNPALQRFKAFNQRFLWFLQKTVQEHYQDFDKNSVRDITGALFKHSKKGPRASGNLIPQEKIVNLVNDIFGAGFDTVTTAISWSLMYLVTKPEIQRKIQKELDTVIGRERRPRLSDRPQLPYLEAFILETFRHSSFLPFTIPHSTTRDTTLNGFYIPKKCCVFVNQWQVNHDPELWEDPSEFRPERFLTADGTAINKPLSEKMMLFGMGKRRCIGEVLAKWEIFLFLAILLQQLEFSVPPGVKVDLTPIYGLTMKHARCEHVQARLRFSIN
Cytochrome P450 2D6 (Homo sapiens), sequence (P10635 whole entry, looked up): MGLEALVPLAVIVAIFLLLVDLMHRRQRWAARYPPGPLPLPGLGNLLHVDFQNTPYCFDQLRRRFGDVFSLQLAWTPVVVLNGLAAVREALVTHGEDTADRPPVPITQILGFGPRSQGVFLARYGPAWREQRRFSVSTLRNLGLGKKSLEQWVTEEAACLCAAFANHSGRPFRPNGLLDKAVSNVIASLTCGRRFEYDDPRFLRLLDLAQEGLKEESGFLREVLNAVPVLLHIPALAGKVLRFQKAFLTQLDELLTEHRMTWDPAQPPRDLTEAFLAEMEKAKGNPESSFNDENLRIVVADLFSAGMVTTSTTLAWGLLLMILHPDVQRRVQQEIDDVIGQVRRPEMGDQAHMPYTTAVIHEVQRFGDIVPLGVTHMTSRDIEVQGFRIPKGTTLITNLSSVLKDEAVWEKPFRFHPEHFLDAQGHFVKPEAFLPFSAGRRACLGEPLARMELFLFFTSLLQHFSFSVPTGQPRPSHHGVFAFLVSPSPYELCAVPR
Voltage-gated inwardly rectifying potassium channel KCNH2 (Homo sapiens), sequence (Q12809 whole entry, looked up): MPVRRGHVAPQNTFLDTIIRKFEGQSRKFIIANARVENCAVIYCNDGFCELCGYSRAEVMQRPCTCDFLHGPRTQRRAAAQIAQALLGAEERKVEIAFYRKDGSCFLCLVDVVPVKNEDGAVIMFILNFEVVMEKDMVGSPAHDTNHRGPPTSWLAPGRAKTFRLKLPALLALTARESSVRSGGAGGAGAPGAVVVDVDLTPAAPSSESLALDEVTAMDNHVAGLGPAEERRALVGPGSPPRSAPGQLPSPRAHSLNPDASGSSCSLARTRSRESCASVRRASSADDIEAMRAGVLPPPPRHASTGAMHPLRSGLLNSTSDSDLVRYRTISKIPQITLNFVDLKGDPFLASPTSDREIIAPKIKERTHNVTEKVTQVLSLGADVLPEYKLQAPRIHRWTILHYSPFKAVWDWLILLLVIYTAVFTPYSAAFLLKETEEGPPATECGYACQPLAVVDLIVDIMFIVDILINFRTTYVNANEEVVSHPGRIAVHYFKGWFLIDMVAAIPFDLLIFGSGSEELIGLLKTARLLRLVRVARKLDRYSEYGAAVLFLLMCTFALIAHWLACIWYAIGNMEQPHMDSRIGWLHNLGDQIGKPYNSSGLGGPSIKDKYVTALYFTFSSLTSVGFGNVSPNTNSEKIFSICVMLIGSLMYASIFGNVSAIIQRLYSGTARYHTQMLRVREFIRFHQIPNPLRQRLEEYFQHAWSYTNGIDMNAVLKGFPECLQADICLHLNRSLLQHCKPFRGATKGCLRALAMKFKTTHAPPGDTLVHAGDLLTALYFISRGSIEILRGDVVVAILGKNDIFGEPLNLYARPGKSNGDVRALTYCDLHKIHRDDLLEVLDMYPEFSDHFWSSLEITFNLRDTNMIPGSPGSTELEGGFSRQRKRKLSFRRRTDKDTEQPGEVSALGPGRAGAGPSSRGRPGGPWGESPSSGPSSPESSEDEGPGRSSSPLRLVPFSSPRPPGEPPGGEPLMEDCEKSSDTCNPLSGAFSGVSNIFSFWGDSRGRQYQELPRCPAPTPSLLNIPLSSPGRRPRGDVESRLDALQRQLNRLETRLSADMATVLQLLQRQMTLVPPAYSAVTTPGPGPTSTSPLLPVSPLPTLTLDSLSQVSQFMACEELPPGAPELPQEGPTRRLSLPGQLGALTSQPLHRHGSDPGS
Cytochrome P450 3A4 (Homo sapiens), sequence (P08684 whole entry, looked up): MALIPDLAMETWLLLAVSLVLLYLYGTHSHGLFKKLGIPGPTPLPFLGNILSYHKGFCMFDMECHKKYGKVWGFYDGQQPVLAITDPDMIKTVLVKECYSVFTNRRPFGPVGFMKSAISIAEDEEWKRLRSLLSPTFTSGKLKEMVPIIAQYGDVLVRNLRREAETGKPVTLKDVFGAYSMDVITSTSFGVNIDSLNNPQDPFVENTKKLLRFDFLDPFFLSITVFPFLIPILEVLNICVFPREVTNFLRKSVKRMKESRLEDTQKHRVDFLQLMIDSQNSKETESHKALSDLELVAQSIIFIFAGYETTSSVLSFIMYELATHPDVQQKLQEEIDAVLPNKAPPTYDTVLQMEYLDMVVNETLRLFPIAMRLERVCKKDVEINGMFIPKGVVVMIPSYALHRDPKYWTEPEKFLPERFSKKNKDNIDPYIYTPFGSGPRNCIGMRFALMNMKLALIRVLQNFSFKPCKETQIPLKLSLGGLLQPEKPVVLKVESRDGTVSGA
Cytochrome P450 2C9 (Homo sapiens), sequence (P11712 whole entry, looked up): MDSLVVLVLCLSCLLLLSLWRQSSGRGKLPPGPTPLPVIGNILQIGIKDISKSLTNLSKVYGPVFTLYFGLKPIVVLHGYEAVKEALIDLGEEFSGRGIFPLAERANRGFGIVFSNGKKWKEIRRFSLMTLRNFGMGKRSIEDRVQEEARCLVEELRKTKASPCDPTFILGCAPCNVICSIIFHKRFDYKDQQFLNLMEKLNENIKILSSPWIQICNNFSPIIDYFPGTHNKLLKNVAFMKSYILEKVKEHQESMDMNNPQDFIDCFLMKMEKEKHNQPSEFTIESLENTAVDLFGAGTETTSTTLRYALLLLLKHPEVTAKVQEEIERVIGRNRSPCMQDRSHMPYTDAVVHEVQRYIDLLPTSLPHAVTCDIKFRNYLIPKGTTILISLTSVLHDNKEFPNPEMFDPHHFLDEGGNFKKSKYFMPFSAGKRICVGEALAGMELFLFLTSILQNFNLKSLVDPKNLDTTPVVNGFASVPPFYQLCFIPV
Cytochrome P450 2C19 (Homo sapiens), sequence (P33261 whole entry, looked up): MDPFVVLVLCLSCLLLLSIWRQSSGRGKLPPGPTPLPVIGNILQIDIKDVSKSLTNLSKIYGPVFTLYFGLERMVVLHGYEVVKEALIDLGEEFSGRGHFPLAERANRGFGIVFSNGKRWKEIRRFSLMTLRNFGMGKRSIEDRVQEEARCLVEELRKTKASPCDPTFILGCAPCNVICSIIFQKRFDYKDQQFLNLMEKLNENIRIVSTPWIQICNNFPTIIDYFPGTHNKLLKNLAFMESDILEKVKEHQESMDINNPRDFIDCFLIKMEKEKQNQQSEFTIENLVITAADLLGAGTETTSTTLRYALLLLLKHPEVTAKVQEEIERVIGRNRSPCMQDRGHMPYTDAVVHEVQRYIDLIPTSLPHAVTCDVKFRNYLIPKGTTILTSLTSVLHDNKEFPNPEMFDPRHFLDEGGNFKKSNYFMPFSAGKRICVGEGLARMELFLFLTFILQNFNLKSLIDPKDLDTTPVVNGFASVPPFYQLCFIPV
Nuclear receptor subfamily 1 group I member 2 (Rattus norvegicus), sequence (Q9R1A7 whole entry, looked up): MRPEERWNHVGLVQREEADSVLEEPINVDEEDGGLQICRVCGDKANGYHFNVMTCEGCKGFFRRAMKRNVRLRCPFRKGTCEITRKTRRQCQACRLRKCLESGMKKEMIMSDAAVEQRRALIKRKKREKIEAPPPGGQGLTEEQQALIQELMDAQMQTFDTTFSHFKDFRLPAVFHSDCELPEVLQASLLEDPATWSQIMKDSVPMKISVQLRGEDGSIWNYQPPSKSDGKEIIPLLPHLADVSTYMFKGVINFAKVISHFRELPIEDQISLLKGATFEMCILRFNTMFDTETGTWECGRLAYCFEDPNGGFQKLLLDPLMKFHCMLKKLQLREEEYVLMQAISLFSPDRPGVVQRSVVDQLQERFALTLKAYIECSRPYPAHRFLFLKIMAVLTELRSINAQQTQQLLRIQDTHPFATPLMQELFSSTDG
Thyrotropin-releasing hormone receptor (Homo sapiens), sequence (P34981 whole entry, looked up): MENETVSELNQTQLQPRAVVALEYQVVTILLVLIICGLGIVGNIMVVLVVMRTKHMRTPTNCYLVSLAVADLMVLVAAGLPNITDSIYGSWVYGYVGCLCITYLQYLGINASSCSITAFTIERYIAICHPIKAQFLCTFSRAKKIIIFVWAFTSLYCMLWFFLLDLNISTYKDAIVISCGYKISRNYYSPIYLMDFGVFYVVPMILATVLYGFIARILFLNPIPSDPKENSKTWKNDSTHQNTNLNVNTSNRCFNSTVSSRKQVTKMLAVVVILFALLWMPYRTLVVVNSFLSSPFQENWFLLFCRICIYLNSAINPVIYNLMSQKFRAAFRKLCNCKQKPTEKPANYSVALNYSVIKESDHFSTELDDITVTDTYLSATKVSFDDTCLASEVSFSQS

For `CCCCCCCCCCCC[N+](C)(C)CCCS(=O)(=O)[O-]`, the Potency entry in experiment [1], in experiment [2], in experiment [3], in experiment [4], in [6] and in experiment [7] was “inactive” throughout. The Potency result in experiment [8], in [9], in [10], in experiment [11], in experiment [12] and in experiment [13] was “inactive” throughout. For the same molecule, the molecule was called inactive in [5].

As for `CCNC(=O)N1CCN(CCCC(c2ccc(F)cc2)c2ccc(F)cc2)CC1`, the Potency entry in experiment [1], in [3], in experiment [15], in experiment [16], in [11] and in experiment [13] was “inactive” each time. In addition, the Potency in experiment [2] is 13.3 µM (active); in [4], 26.6 µM (active); in experiment [6] it was 29.8 µM (active); in experiment [7], 26.6 µM (active); in [12], 0.107 µM (active). Further, the molecule was classed as inactive in experiment [5]. Also, in experiment [14], the max activation was -17%.

With `Nc1nccs1`, the Potency result in [1], in experiment [2], in [3], in [4], in [6] and in experiment [7] was “inactive” each time. For the same molecule, the Potency result in experiment [15], in [16], in [10], in experiment [11], in experiment [12] and in experiment [13] was “inactive” in each case. In [5], the molecule was classed as inactive. Also, the max activation in experiment [14] is -2.81%. In experiment [8], the Potency was 31.7 µM (active).

As for `[O]=[Bi]`, the activation in experiment [1] is -0.278% [at 5.23 µM]; in experiment [7], 1.61% [at 8.39 µM]. Moreover, the values for the activity change, negative = cytotoxicity in [2], in experiment [4] and in experiment [6] were 1.27% [at 8.39 µM], -0.807% [at 8.39 µM] and -1.33% [at 8.39 µM], respectively. Further, the caspase activation in [3] is -1.09% [at 8.39 µM]. Also, in experiment [5], the caspase-3/7 activation was -0.359% [at 8.39 µM]. For the same molecule, the activity change, negative = inhibition was -0.389% [at 10.5 µM] in [8]; 1.73% [at 10.5 µM] in experiment [10]; -11% [at 10.5 µM] in experiment [11]; -0.289% [at 6.97 µM] in experiment [12]; 0.199% [at 10.5 µM] in experiment [13].

As for `O=C(N/N=C/c1ccc([N+](=O)[O-])o1)c1ccc(O)cc1`, the Potency result in experiment [1], in experiment [3], in [7], in [15], in [16] and in experiment [13] was “inactive” each time. Also, the Potency in experiment [2] was 10.6 µM (active); in [4], 23.7 µM (active); in [6], 29.8 µM (active). Also, the call in experiment [5] was inactive. Also, the max activation in [14] was -12.4%.

Take `CN1CCN(c2c(F)cc3c(=O)c(C(=O)O)cn4c3c2OCN4C)CC1`: the activation in experiment [1] is 0.19% [at 11.8 µM]; in [7], -8.38% [at 19 µM]. The activity change, negative = cytotoxicity is 4.15% [at 19 µM] in experiment [2], 3.06% [at 19 µM] in [4] and 8.88% [at 19 µM] in experiment [6]. The caspase activation in experiment [3] is 0.165% [at 19 µM]. For the same molecule, the caspase-3/7 activation in [5] was 0.0403% [at 19 µM]. Moreover, in experiment [14], the max activation was -1.24%. For the same molecule, the Potency result in experiment [15], in experiment [16] and in experiment [11] was “inactive” throughout. Also, the activity change, negative = inhibition in [8] is -1.32% [at 23.6 µM]; in experiment [9], -8.19% [at 23.6 µM]; in experiment [10] it was 9.24% [at 23.6 µM]; in experiment [12], -1.8% [at 15.8 µM]; in experiment [13] it was 3.15% [at 23.6 µM].

As to `CO[C@H]1O[C@H](CO)[C@@H](O)[C@H](O)[C@H]1O`, the Potency entry in experiment [1], in experiment [2], in experiment [3], in experiment [4], in experiment [6] and in [7] was “inactive” each time. The Potency result in experiment [8], in [9], in experiment [10], in [11], in experiment [12] and in [13] was “inactive” throughout. In addition, the molecule was called inactive in experiment [5].

Consider `COc1cc2[nH]c(=O)[nH]c(=O)c2cc1OC`, for which the Potency entry in experiment [1], in [2], in experiment [3], in experiment [4], in experiment [6] and in [7] was “inactive” each time. The Potency entry in experiment [15], in experiment [16], in [8], in experiment [9], in experiment [10] and in experiment [12] was “inactive” throughout. Besides, the Potency entry in experiment [13] is “inactive”. The result in [5] was inactive. In addition, the max activation in [14] is -3.43%.
